For assay [1], the target named is T1, Casein kinase II (Homo sapiens) (UniProt P67870+P68400+P19784). The following applies: at 1 µM.
For assay [2], the target named is T1, Casein kinase II (Homo sapiens). As to conditions: at 10 µM.
For assay [3], the target named is Casein kinase II subunit alpha' (Homo sapiens) (UniProt P19784). As to conditions: at 1 µM.
For assay [4] the target is unchanged. The following applies: at 10 µM.
The target of assay [5] is Dual specificity protein kinase CLK2 (Homo sapiens) (UniProt P49760). The following applies: at 1 µM.
Dual specificity protein kinase CLK2 (Homo sapiens), sequence (P49760 whole entry, looked up): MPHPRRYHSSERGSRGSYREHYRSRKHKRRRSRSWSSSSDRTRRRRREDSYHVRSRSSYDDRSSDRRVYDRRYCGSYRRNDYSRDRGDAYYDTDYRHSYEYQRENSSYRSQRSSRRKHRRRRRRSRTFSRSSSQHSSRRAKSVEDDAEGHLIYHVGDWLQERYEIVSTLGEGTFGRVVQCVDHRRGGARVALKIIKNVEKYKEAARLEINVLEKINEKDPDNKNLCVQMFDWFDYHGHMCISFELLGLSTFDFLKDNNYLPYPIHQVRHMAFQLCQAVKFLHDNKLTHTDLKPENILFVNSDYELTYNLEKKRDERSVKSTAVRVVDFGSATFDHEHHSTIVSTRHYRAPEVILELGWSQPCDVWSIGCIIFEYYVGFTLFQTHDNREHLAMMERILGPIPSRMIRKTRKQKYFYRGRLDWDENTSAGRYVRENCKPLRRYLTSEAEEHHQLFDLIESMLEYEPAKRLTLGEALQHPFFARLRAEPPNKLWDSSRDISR
The target is the same in assay [6]. The following applies: at 10 µM.
The target of assay [7] is Dual specificity protein kinase CLK3 (Homo sapiens) (UniProt P49761). As to conditions: at 1 µM.
Dual specificity protein kinase CLK3 (Homo sapiens), sequence (P49761 whole entry, looked up): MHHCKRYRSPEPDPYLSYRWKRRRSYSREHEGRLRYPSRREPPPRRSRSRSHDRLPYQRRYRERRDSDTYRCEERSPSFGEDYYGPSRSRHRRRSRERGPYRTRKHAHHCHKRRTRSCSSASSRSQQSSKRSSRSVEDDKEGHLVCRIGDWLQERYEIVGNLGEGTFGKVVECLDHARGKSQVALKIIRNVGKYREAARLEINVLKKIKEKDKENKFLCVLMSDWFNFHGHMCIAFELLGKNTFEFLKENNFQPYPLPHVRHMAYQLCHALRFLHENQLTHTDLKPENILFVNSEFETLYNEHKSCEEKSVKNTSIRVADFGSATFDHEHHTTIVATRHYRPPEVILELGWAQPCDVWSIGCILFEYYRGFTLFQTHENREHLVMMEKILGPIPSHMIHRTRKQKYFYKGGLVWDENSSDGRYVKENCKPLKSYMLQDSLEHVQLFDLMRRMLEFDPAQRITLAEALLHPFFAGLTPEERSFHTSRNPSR
For assay [8] the target is unchanged. The following applies: at 10 µM.
Assay [9] addresses Tyrosine-protein kinase CSK (Homo sapiens) (UniProt P41240). The following applies: at 1 µM.
For assay [10] the target is unchanged. The following applies: at 10 µM.
Assay [11] concerns the target Calcium/calmodulin-dependent protein kinase type 1 (Homo sapiens) (UniProt Q14012). As to conditions: at 1 µM.
For assay [12] the target is unchanged. The following applies: at 10 µM.
Assay [13] has as its target Calcium/calmodulin-dependent protein kinase type II subunit beta (Homo sapiens) (UniProt Q13554). The following applies: at 1 µM.
The target is the same in assay [14]. As to conditions: at 10 µM.
The target in assay [15] is Calcium/calmodulin-dependent protein kinase type II subunit gamma (Homo sapiens) (UniProt Q13555). As to conditions: at 1 µM.
Calcium/calmodulin-dependent protein kinase type II subunit gamma (Homo sapiens), sequence (Q13555 whole entry): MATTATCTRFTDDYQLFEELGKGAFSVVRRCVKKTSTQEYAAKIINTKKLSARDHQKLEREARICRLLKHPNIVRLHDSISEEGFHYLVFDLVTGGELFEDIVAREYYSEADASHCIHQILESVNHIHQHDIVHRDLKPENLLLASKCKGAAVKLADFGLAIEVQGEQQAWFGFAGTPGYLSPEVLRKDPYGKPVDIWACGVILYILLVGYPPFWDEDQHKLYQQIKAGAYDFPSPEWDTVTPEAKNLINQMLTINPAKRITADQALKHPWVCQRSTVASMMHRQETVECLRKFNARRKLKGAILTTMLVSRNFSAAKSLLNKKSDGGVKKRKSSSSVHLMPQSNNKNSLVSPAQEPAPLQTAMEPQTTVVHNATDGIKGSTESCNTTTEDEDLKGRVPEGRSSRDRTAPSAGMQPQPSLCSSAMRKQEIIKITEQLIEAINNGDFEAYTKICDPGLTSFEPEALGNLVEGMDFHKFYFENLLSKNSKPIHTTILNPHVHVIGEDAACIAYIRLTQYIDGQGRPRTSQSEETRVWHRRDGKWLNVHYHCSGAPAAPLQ
For assay [16] the target is unchanged. As to conditions: at 10 µM.
Assay [17] addresses Calcium/calmodulin-dependent protein kinase type II subunit delta (Homo sapiens) (UniProt Q13557). The following applies: at 1 µM.
For assay [18] the target is unchanged. As to conditions: at 10 µM.
Assay [19] has as its target T2, Calcium/calmodulin-dependent protein kinase type IV (Homo sapiens) (UniProt Q16566).
T2 sequence (whole entry): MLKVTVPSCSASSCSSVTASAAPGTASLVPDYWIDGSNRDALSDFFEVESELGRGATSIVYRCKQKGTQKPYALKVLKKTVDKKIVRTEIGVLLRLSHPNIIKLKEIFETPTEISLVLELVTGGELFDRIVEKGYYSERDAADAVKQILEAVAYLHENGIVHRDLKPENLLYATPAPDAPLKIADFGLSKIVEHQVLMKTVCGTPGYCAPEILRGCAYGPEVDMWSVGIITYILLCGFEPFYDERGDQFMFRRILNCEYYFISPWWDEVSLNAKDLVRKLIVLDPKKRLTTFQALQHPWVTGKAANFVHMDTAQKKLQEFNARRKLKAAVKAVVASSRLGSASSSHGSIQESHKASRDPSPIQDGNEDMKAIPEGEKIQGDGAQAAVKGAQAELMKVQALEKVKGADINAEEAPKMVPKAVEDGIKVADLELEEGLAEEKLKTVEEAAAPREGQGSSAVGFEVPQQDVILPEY
The following applies: at 1 µM.

Assay [20] has as its target T2, Calcium/calmodulin-dependent protein kinase type IV (Homo sapiens). As to conditions: at 10 µM.

Calcium/calmodulin-dependent protein kinase type II subunit beta (Homo sapiens), sequence (Q13554 whole entry): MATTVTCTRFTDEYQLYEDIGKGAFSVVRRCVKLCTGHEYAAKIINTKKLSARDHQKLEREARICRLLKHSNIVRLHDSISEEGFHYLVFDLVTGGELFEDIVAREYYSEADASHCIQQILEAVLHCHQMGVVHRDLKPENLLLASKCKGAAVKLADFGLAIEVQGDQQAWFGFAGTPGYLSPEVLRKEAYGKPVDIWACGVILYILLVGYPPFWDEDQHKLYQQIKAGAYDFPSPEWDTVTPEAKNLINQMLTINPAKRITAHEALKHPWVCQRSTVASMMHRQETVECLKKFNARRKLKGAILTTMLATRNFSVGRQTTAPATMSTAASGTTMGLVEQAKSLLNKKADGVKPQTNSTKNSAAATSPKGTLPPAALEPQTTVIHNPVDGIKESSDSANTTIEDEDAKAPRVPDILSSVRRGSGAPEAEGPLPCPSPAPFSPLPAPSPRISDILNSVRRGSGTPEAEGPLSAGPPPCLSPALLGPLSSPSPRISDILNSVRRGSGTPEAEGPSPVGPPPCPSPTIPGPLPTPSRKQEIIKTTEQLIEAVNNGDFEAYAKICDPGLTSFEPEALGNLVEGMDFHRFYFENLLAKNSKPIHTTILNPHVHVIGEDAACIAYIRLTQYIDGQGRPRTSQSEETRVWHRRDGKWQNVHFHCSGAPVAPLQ
T1 sequence (P19784 whole entry, looked up): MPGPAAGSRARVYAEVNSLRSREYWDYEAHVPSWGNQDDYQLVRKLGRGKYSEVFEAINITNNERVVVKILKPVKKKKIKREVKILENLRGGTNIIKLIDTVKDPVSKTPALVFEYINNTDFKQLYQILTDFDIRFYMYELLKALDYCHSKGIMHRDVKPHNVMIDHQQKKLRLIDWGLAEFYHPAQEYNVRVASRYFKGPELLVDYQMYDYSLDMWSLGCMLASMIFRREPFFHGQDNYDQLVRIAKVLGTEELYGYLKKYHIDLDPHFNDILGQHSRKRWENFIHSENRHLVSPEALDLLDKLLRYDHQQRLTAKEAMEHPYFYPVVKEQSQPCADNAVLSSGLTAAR
T1 sequence (P67870 whole entry, looked up): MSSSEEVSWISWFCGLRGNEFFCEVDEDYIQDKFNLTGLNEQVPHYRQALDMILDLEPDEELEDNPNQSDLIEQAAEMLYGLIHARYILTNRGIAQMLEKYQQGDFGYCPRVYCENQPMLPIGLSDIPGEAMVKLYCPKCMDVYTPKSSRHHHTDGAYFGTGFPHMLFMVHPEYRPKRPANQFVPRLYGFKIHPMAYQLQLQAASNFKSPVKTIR
T1 sequence (P68400 whole entry, looked up): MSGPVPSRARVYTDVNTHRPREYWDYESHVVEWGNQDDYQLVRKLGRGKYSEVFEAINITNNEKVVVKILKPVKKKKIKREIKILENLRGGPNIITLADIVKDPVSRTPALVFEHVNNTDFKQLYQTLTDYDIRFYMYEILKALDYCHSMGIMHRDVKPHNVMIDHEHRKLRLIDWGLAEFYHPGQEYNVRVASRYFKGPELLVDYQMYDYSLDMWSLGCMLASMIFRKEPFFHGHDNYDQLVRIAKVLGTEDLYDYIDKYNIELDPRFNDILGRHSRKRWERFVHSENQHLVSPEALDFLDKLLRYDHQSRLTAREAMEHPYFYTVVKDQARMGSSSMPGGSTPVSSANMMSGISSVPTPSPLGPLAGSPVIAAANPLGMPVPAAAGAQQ
Casein kinase II subunit alpha' (Homo sapiens), sequence (P19784 whole entry, looked up): as the sequence (P19784 whole entry, looked up) above
Calcium/calmodulin-dependent protein kinase type II subunit delta (Homo sapiens), sequence (Q13557 whole entry): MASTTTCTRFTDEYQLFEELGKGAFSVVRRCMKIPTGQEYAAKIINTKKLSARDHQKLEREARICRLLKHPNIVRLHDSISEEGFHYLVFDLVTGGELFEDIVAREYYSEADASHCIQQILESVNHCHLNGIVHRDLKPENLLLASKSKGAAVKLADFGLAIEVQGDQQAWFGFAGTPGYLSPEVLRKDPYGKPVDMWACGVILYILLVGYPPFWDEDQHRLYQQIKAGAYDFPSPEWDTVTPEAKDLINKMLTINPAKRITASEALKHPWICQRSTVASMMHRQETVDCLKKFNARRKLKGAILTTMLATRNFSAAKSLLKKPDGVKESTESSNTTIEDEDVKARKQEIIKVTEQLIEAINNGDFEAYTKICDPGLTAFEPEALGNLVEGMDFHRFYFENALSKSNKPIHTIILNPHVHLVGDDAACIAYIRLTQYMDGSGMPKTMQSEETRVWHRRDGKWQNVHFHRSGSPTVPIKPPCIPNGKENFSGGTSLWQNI
Calcium/calmodulin-dependent protein kinase type 1 (Homo sapiens), sequence (Q14012 whole entry, looked up): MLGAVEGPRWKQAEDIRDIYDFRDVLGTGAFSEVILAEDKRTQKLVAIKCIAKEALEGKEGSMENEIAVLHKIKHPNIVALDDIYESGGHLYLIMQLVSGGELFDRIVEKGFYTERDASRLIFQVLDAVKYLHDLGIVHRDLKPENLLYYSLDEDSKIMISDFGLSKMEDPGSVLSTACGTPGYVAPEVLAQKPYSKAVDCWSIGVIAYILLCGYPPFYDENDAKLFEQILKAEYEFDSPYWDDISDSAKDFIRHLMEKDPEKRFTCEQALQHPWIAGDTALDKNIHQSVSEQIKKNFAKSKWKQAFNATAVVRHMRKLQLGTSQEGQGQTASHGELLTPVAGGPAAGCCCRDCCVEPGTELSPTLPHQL
Tyrosine-protein kinase CSK (Homo sapiens), sequence (P41240 2-450 limits assumed): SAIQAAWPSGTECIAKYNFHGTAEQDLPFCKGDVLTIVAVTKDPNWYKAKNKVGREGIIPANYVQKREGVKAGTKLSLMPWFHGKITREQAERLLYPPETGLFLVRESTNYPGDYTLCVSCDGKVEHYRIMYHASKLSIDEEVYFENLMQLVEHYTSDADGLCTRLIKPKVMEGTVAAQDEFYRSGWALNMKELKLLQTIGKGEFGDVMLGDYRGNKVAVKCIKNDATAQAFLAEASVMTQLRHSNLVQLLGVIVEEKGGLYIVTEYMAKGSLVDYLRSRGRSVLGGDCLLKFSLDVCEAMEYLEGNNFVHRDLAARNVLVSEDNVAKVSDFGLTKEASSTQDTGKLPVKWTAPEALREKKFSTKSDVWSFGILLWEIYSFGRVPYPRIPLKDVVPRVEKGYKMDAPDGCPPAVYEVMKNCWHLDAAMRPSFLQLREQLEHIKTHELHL

For `Oc1n[nH]c2nnc(-c3c(-c4ccccc4)nn4ccccc34)cc12`, the residual activity in [1] was 92%; in assay [2] it was 82%; in [3] it was 110%; in assay [4], 91%; in [5], 114%; in [6] it was 118%. The residual activity in [7] is 85%; in assay [8] it was 96%; in assay [9], 93%; in assay [10], 84%; in [11], 92%; in assay [12], 79%. The residual activity in [13] is 91%; in assay [14], 80%; in assay [15], 90%; in assay [16] it was 78%; in [17] it was 87%; in assay [18], 82%. The residual activity in assay [19] came out at 105%; in assay [20] it was 96%.

In the case of `CCC(=O)Nc1ccc2ncnc(Nc3cccc(Br)c3)c2c1`, the residual activity in [1] amounted to 107%; in assay [2], 101%; in [3], 125%; in [4] it was 90%; in [5], 125%; in assay [6], 105%. For the same compound, the residual activity was found to be 76% in [7]; 142% in assay [8]; 104% in assay [9]; 93% in [10]; 96% in assay [11]; 98% in assay [12]. Also, the residual activity in [13] was determined as 90%; in assay [14] it was 80%; in assay [15], 100%; in assay [16], 74%; in [17], 109%; in [18] it was 79%. Also, the figures for the residual activity in assay [19] and in [20] were 123% and 73%, respectively.

Turning to `Cc1nc2cc3nc(-c4cccs4)cnc3cc2n1C`, the residual activity in [1] was determined as 102%; in assay [2], 104%; in assay [3], 130%; in assay [4], 92%; in [5], 114%; in assay [6] it was 63%. For the same compound, the residual activity turned out to be 99% in [7]; 53% in assay [8]; 110% in assay [9]; 109% in assay [10]; 109% in assay [11]; 107% in [12]. In addition, the residual activity in assay [13] is 100%; in assay [14], 93%; in assay [15] it was 103%; in assay [16], 84%; in assay [17] it was 106%; in assay [18] it was 85%. Also, the residual activity in assay [19] amounted to 129%; in assay [20], 101%.

Regarding `CN(C)c1ccc(/C=C2\C(=O)Nc3ccccc32)cc1`, the residual activity is 87% in assay [1]; 108% in assay [2]; 115% in assay [3]; 96% in assay [4]; 86% in assay [5]; 48% in assay [6]. In addition, the residual activity in assay [7] came to 77%; in assay [8], 13%; in [9], 116%; in [10] it was 119%; in [11], 122%; in assay [12], 116%. Further, the residual activity came to 101% in [13]; 76% in [14]; 92% in assay [15]; 46% in assay [16]; 89% in [17]; 35% in assay [18]. The residual activity in assay [19] was 87%; in [20], 89%.

In the case of `O=c1c2ccccc2[nH]c(=S)n1CCN1CCC(=C(c2ccc(F)cc2)c2ccc(F)cc2)CC1`, the residual activity in [1] came to 89%; in assay [2], 116%; in assay [3], 125%; in [4], 93%; in [5], 115%; in assay [6], 94%. Further, the residual activity was 90% in assay [7]; 64% in assay [8]; 120% in assay [9]; 98% in assay [10]; 110% in assay [11]; 113% in assay [12]. Also, the residual activity in assay [13] came out at 102%; in assay [14] it was 79%; in assay [15], 115%; in assay [16], 100%; in [17], 105%; in assay [18] it was 91%. Besides, the residual activity in [19] is 108%; in [20], 95%.

With `O=C(Nc1cccc(Nc2nccc(Nc3cccc(C(F)(F)F)c3)n2)c1)C1CC1`, the residual activity in [1] stood at 75%; in assay [2] it was 109%; in assay [3], 108%; in [4] it was 72%; in [5] it was 71%; in [6], 82%. The residual activity in assay [7] came out at 76%; in [8] it was 9%; in assay [9] it was 115%; in assay [10], 100%; in assay [11], 86%; in assay [12] it was 31%. For the same compound, the residual activity in assay [13] was found to be 100%; in [14], 38%; in [15], 76%; in [16] it was 12%; in assay [17], 66%; in assay [18], 19%. Also, the residual activity in assay [19] amounted to 84%; in [20], 62%.

On to `CO[C@H]1[C@@H](OC)C[C@H](C)[C@@H](OC)C2=CC(=O)C=C(NC(=O)/C(C)=C/C=C/[C@H](OC)[C@@H](OC(N)=O)/C(C)=C/[C@@H]1C)C2=O`, for which the residual activity in [1] is 88%; in [2] it was 111%; in [3], 99%; in [4], 99%; in assay [5], 100%; in assay [6], 110%. The residual activity is 88% in assay [7]; 89% in assay [8]; 108% in assay [9]; 118% in assay [10]; 115% in assay [11]; 88% in assay [12]. Further, the residual activity was 97% in assay [13]; 93% in assay [14]; 107% in [15]; 100% in assay [16]; 102% in assay [17]; 110% in [18]. The figures for the residual activity in assay [19] and in [20] were 89% and 81%, respectively.
